This assay is described as follows: endogenous miR-122 level reduction, dose response, orthogonal assay for miR-122 inhibitor project, cell-based, Huh7, RT-qPCR, dry powder (AID 687041). The settings on record: Huh7 miR-122 level, 48 h; series mostly up to 35 µM. A general note: Quantitative PCR measures a nucleic acid by following its amplification.

Measured potencies and affinities stand elsewhere. Activity calls are given as the source filed them.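 Rule for the calls: active = compounds lowering miR-122 whose fitted half-maximal concentration is at most twice the top tested dose; inconclusive = flat fit with moderate reduction, or poor fit quality; inactive = the rest.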

Consider `O=C(CN1CCOCC1)Nc1ccc(Br)cc1C(=O)c1ccccc1`, for which the compound was classed as inactive.

Source of the values: PubChem BioAssay AID687041 (Broad Institute, 2013).
